# Assay outcomes deposited in PubChem by several laboratories.
# CHRM1 agonist – agonists of human M1 muscarinic receptor; activation, % at 3 µM; hit rate 0.33% among 360,000; AID 588814; CHO-K1 hM1, Fluo-8 calcium fluorescence, agonist mode; 0% DMSO, 100% acetylcholine EC100; P11229;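 active = activation above the run's mean compound activation plus 3 SD, cut at about 16% in these data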;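 also: peak over basal fluorescence ratio within a 140 s kinetic read after compound addition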
# Myeloid diff 2 – compounds promoting myeloid differentiation | hit rate 1% among 360,000 | ER-HoxA9 myeloid progenitors, lysozyme-GFP differentiation, flow cytometry | calls only at 10 µM;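 active = normalized GFP-positive differentiation at or above the plate's own cutoff, the solvent-only control mean plus 3 SD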;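 also: cells exposed to compound for four days before flow analysis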
# CHRM1 PAM – potentiates human M1 receptor response to acetylcholine. CHO-K1 hM1, Fluo-8 calcium fluorescence, ACh EC20; 0% = ACh EC20, 100% = maximal ACh. activation, % at 3 µM. hit rate 0.088% among 360,000; in the data active = activation above about 19%, passing the limit was not always enough
# ATG4B inhibitor – blocks human ATG4B protease cleavage of LC3 substrate | ATG4B cleavage of LC3-PLA2, NBD-HPC fluorescence, 1 h | inhibition, % at 8.33 µM | hit rate 0.51% among 340,000; in the data active = inhibition above about 40%
# Target sequence (Q9Y4P1 whole entry, looked up): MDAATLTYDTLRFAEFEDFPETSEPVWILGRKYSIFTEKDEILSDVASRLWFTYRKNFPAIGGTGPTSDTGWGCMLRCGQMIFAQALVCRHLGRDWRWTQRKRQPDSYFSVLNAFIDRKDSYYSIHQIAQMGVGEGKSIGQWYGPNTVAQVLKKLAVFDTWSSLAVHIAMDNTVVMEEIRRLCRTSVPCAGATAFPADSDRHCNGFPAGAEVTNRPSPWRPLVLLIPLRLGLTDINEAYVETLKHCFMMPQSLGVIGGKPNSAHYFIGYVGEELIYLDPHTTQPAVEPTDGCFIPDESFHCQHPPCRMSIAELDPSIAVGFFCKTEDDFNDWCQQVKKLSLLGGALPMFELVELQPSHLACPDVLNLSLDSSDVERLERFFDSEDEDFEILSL
# SKN-1 block – inhibitors of C. elegans SKN-1 | C. elegans VP596 Pgst-4::GFP/RFP ratio, acrylamide-induced, 24 h | inhibition, % at 21.8 µM | hit rate 0.49% among 360,000;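 active = interference check ratio from 0.5 to 1.5 plus GFP to RFP signal ratio inhibition reaching or exceeding a fixed threshold, cut at about 30% in these data, passing the limit was not always enough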
# M1 antag – human CHRM1 antagonism; P11229; hit rate 1.3% among 360,000; CHO-K1 hM1, Fluo-8 calcium fluorescence, ACh EC80 antagonist; inhibition, % at 3 µM;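 active = percent inhibition above its own plate's cutoff, namely the mean of that plate's compound wells plus 3 SD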;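 also: peak over basal fluorescence ratio during 140 s after agonist addition; 0% = ACh EC80 plus DMSO and 100% = DMSO alone without agonist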
# An asterisk follows results filed as active; i = inactive; nt = no result given; + = active, no number. This is a sample that favours compounds with a hit; in the whole collection about 3.5% have one here.
SMILES,CHRM1 agonist,Myeloid diff 2,CHRM1 PAM,ATG4B inhibitor,SKN-1 block,M1 antag
COc1ccc(/C=N\NC(=O)c2cc(O)c(O)c(O)c2)cc1COc1ccc(C(=O)OCC(C)C)cc1,1,i,4,15,2,-12
N#Cc1c(C(F)(F)F)cc(-c2ccco2)nc1SCc1ccccn1,9,+,-9,-1,1,24
CCOC(=O)c1c(C)nc(-c2ccccc2)nc1NC(=O)CC,-2,i,-7,-1,-11,0
CS(=O)(=O)N1N=C(c2cccs2)CC1c1ccc(F)cc1 (centres undefined),-5,i,10,4,25,-16
COc1cc(OC)cc(N(C(=O)CNC(=O)c2cccs2)C(C(=O)NCC2CCCO2)c2ccccc2)c1 (centres undefined),-1,i,-1,-4,-13,-6
Cc1cccc[n+]1CC(=O)c1ccc2c(c1)OCCO2,-11,i,-27,-1,12,28*
C/C(=N\NS(=O)(=O)c1ccccc1)c1cc(Cl)cc(Cl)c1O,-4,i,0,3,3,3
COc1ccc(N2CCCC2)c(NC(=O)COc2ccccc2)c1,-5,i,3,20,11,-3
CCOc1ccc(N=C2NC(=O)S/C2=C\c2ccc(N(C)C)cc2)cc1,-2,+,1,-3,36,7
COc1ccc(CN2CCCC(C(=O)c3ccc(Cl)cc3)C2)cc1Cn1cccn1 (centres undefined),-8,i,-26,7,-7,58*
O=C(Nc1ccccc1-c1ccccc1)NC1CC2CCCC(C1)N2CCc1ccccc1 (centres undefined),-10,i,-29,7,-3,24
O=C1NC(Cc2ccc(O)cc2)c2nc3ccc(F)cc3c(=O)n2-c2cc3ccccc3cc21 (centres undefined),-1,i,-10,nt,2,23*
O=C(c1ccc(S(=O)(=O)Nc2ccccc2F)cc1)N1CCN(c2ccccn2)CC1,-5,i,-27,-5,5,51*
COc1ccc(S(=O)(=O)NCCC(=O)OCc2cc(=O)oc3cc(C)ccc23)cc1[N+](=O)[O-],-1,i,-16,-9,19,48*
O=C(Nc1ccc(S(=O)(=O)Nc2ncccn2)cc1)C(F)(F)F,-4,i,11,7,9,-15
C=CCN(c1ccc(OC)cc1)S(=O)(=O)c1ccc(Cl)c(C(=O)OCC(=O)NC2CC2)c1,-9,i,-9,-15,15,9
O=C(Cc1ccc(Cl)cc1)NCCCNC(=O)c1cccnc1,-4,i,9,-1,-7,-6
CCOC(=O)C1(CCOc2ccccc2)CCN(C(=O)CCSC)CC1,0,i,4,3,-2,0
CC(C)CCNC(=O)c1cnn2c(C(F)(F)F)cc(-c3ccco3)nc12,-6,i,4,7,44*,-9
Cc1ccc(O)c(N=Cc2sc3ccccc3c2Cl)c1,-4,i,3,3,14,-9
O=c1cc(C(F)(F)F)[nH]c(=S)n1-c1ccccc1,-3,i,-1,-6,0,5
CC(=O)N1CCN(C(=O)c2ccc(Cl)c(S(=O)(=O)N3CCc4ccccc43)c2)CC1,-4,i,9,-12,9,-10
Fc1cccc(Cc2noc(CN3CCCN(C4Cc5ccccc5C4)CC3)n2)c1,-13,i,-34,3,5,93*
O=C(c1ccc(S(=O)(=O)c2cccc(Cl)c2)c([N+](=O)[O-])c1)N1CCN(c2ccccn2)CC1,0,i,-19,-15,-14,58*
COc1ccc(-c2ccc(C(=O)NCc3ccncc3)c3occc23)c(C)c1,-1,i,-17,nt,-1,42*
CCCC1=NN2C(=N)/C(=C\c3ccc(SCc4ccco4)o3)C(=O)N=C2S1,4,i,-2,38,44*,1
